High-throughput results: PubChem BioAssay, National Center for Advancing Translational Sciences (NCATS)
Shown are actives, neighbours in structure and some others; about 0.12% of the full set was active somewhere.
Caspase-1 inhib = allosteric or competitive inhibitors of human caspase-1; Caspase-1 enzyme, Ac-WEHD-AFC fluorogenic rate; Potency, µM (doses to about 57.5 µM), inactives show at the top dose activity change, negative = inhibition, usual class: inhibitors; 0.03% of 75,000 active; AID 900;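 further: plate controls were vehicle for no effect and no substrate for full effect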
Casp7 inh = allosteric or competitive inhibitors of human caspase-7 | P55210 | recombinant caspase-7, Ac-DEVD-AFC fluorescence rate | Potency, µM (doses to about 57.5 µM), for the others: at the highest dose activity change, negative = inhibition, actives largely listed as inhibitors | 0.02% of 75,000 active | AID 889; active means well fitted inhibition curve with a large enough effect in the main read-out, with a control signal flat, not every such curve was filed as active; inconclusive means small, poorly fitted or top-dose-only effect, or a change in a side signal; further: % of control where 0% means no effect
USP2a inhib = USP2a (human) protease inhibition; O75604; USP2a enzymatic assay, qHTS inhibition; Potency, µM (series often up to 38.3 µM), inactives show top-dose activity change, negative = inhibition, actives largely listed as inhibitors; 0.1% of 60,000 active; further: nearly all actives have a fitted effect of over 60% in size
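20 nM USP2 core + cpd, 30 min RT; add 20 nM Ub-PLA2/20 uM NBD C6-HPC; read Ex460/Em535 at 0 h and 2.5 h. Normalized to NEM; qHTS curve fit/classification.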
Active calls of the source: *; [ ] = dose if it differs, or a comment. Unless noted, the call rests on the fitted dose curve; in most records, active means well fitted curve in the direction sought with a large enough effect; inconclusive means small, poorly fitted or top-dose-only effect, or another doubt; inactive means no such curve, though single readings can be large; an effect the other way counts as inactive or inconclusive. Potency means the concentration at half of the fitted maximal effect.

What do the screens show for `CCCCCCCC1=CC2=CC(=O)C(C)(O)C(=O)C2=CN1CCCC` (stereo not drawn)?
Caspase-1 inhib: -2%[11.5 µM]; Casp7 inh: -3%[11.5 µM]

How did FC(F)(F)c1ccccc1-c1nc(N2CCOCC2)c2ccccc2n1 do in these assays?
Caspase-1 inhib: -2%; Casp7 inh: -27%; USP2a inhib: 10µM*

Results for O[C@@H](c1cc(-c2ccccc2)nc2c1ccc1ccccc12)[C@@H]1CCCCN1 ?
Caspase-1 inhib: -1%[11.5 µM]; Casp7 inh: -3%[11.5 µM]

How did CCOC(=O)N/N=C1/C[C@@H](O)[C@@H](O)[C@@H]2[C@H]3C(=O)N(c4ccc(F)cc4F)C(=O)[C@@H]3CC[C@H]12 do in these assays?
Caspase-1 inhib: -2%[11.5 µM]; Casp7 inh: 0%[11.5 µM]

What do the screens show for `CCC1=C2CC[C@H]3C(=O)N(CC)C(=O)[C@H]3[C@H]2[C@@]2(Cc3ccccc3)C(=NCC3CC3)OC(=O)N2C1=O`?
Caspase-1 inhib: 0%; Casp7 inh: -1%

Results for O=C(O)/C=C\c1c2ccc(=O)c(O)c-2oc2c(O)c(O)ccc12 ?
Caspase-1 inhib: -6%[11.5 µM]; Casp7 inh: -20%[11.5 µM]

How did N.N.N.N.N.N.N.N.N.N.N.N.N.N.O.O.[Ru].[Ru].[Ru] do in these assays?
Caspase-1 inhib: 0%; Casp7 inh: 1%; USP2a inhib: inconclusive

Results for CCCCCCCC(=O)O ?
Caspase-1 inhib: -2%; Casp7 inh: 1%

How did CN1CC[C@@]2(CCN3CCc4c(oc5ccccc45)[C@@H]3C2)N(C)C1=O do in these assays?
Caspase-1 inhib: 1%; Casp7 inh: 0%; USP2a inhib: -1%

What do the screens show for `O=C(c1csnn1)N1CCC2(CCCN(c3ccc(-c4ccccc4)cc3)C2)CC1`?
Caspase-1 inhib: 0%; Casp7 inh: -6%; USP2a inhib: 144%

Results for C/C1=C2N=C(/C=C3N=C(/C(C)=C4\[N-]C(C)(C5N=C1C(C)(CCC(=O)NCC(C)OP(=O)([O-])O[C@H]1C(O)C(n6cnc7cc(C)c(C)cc76)O[C@@H]1CO)C5CC(N)=O)C(C)(CC(N)=O)C4CCC(N)=O)C(C)(CC(N)=O)C\3CCC(N)=O)C(C)(C)C/2CCC(N)=O.[CH2-]C1OC(n2cnc3c(N)ncnc32)C(O)C1O.[Co] (stereo partly drawn) ?
Caspase-1 inhib: inconclusive; Casp7 inh: -18%; USP2a inhib: 3.2µM*

How did O=C1c2ccccc2C(=O)c2c1ccc(O)c2O do in these assays?
Caspase-1 inhib: -1%; Casp7 inh: -26%; USP2a inhib: 25%

Results for CCCCCCC/C=C\CCCCCCCCC(=O)O ?
Caspase-1 inhib: 0%; Casp7 inh: 0%; USP2a inhib: 13µM*

How did N#Cc1c(-c2ccco2)c2c([nH]c1=S)CCCC2 do in these assays?
Caspase-1 inhib: inconclusive; Casp7 inh: -26%; USP2a inhib: 13µM*

What do the screens show for `COC(=O)C/C=C\[C@@H](C)[C@@H](/C=N\O[C@@H](C)c1cc(-c2c(C)cc(C)cc2C)no1)OC`?
Caspase-1 inhib: 1%[11.5 µM]; Casp7 inh: 0%[11.5 µM]

What do the screens show for `CC12CC3OS(=O)OC3CC3C4C(C(OCc5ccccc5)C31)C42` (stereo not drawn)?
Caspase-1 inhib: 1%[11.5 µM]; Casp7 inh: -5%[11.5 µM]

Results for COc1ccc(NC(=O)CN2CCN(c3ccc(Cl)cc3)CC2)c(OC)c1 ?
Caspase-1 inhib: -2%; Casp7 inh: 2%; USP2a inhib: 13µM*

Results for COc1ccc(N2CCN(CC(=O)Nc3c(C)cc(C)cc3C)CC2)cc1 ?
Caspase-1 inhib: -3%; Casp7 inh: -1%; USP2a inhib: -6%

What do the screens show for `Nc1ccn([C@@H]2O[C@@H](CO)[C@@H](O)[C@H]2O)c(=O)n1`?
Caspase-1 inhib: 4%; Casp7 inh: 1%; USP2a inhib: 1%

What do the screens show for `O=C(OC1Cc2c(O)cc(O)cc2OC1c1cc(O)c(O)c(O)c1-c1c(C2Oc3cc(O)cc(O)c3CC2O)cc(O)c(O)c1O)c1cc(O)c(O)c(O)c1` (stereo not drawn)?
Caspase-1 inhib: 0%; Casp7 inh: -27%; USP2a inhib: 10µM*

How did CCN1C(=O)[C@H]2[C@H]3[C@H](O)[C@H](O)C/C(=N/NC(=O)OCc4ccccc4)[C@H]3CC[C@@H]2C1=O do in these assays?
Caspase-1 inhib: -1%[11.5 µM]; Casp7 inh: 1%[11.5 µM]

Results for CN1CCN(c2ncc3nc(-c4ccc(F)cc4)c(=O)n(C4CC4)c3n2)CC1 ?
Casp7 inh: inconclusive; USP2a inhib: 10µM*

Results for O=C1[C@@H]2[C@H]3[C@H](O)[C@H](O)C/C(=N/OCc4ccccc4)[C@H]3CC[C@H]2C(=O)N1c1ccc(F)cc1F ?
Caspase-1 inhib: -3%[11.5 µM]; Casp7 inh: 2%[11.5 µM]

Results for O=C1c2ccc(O)c(O)c2C(=O)c2c(O)ccc(O)c21 ?
Caspase-1 inhib: -3%; Casp7 inh: -23%; USP2a inhib: 4µM*

How did FC(F)(F)c1ccccc1-c1nc(N2CCNCC2)c2ccccc2n1 do in these assays?
Caspase-1 inhib: 3%; Casp7 inh: 1%; USP2a inhib: -9%

How did COc1ccccc1OC[C@H](O)CN1CCN(CC(=O)Nc2c(C)cccc2C)CC1 do in these assays?
Caspase-1 inhib: -1%; Casp7 inh: 2%; USP2a inhib: 4%

What do the screens show for `CCCCCCCCCCCC(CC1OC(=O)C1CCCCCC)OC(=O)C(CC(C)C)NC=O` (stereo not drawn)?
Caspase-1 inhib: 1%; Casp7 inh: 1%; USP2a inhib: 10µM*

How did Cc1ccc(N2C(=O)[C@@H]3[C@H](C2=O)C2c4ccccc4C=CN2[C@@H]3C(=O)c2ccco2)cc1 (stereo partly drawn) do in these assays?
Casp7 inh: inconclusive; USP2a inhib: 37%

What do the screens show for `COc1cc(NCC[C@@H]2CCCCN2)c2ncccc2c1`?
Caspase-1 inhib: -4%[11.5 µM]; Casp7 inh: 1%[11.5 µM]

Results for COc1cc(N[C@@H](C)CCCN)c2ncccc2c1 ?
Caspase-1 inhib: 2.5µM*; Casp7 inh: -22%[25.7 µM]; USP2a inhib: 2%[17.1 µM]

How did Oc1cc(O)c2c(c1)O[C@@H](c1ccc(O)c(O)c1)[C@H](O[C@@]1(c3cc(O)c(O)c(O)c3)Oc3cc(O)cc(O)c3[C@H](O)[C@@H]1O)C2 do in these assays?
Caspase-1 inhib: -1%[11.5 µM]; Casp7 inh: -17%[11.5 µM]

How did Cc1ccc(N2C(=O)[C@@H]3[C@H](C2=O)C2c4ccccc4C=CN2[C@@H]3C(=O)c2ccco2)c(C)c1 (stereo partly drawn) do in these assays?
Caspase-1 inhib: 13µM*; Casp7 inh: inconclusive; USP2a inhib: 35%

Results for Nc1nc(N)c2nn(-c3ccc(C(=O)O)cc3)nc2n1 ?
Caspase-1 inhib: -2%[11.5 µM]; Casp7 inh: 0%[11.5 µM]

How did CN1CCN(c2ncc3nc(-c4ccc(Cl)cc4)c(=O)n(C4CC4)c3n2)CC1 do in these assays?
Casp7 inh: inconclusive; USP2a inhib: 98%

What do the screens show for `c1ccc(B2OC[C@@H]3OB(c4ccccc4)O[C@H]([C@@H]4COB(c5ccccc5)O4)[C@@H]3O2)cc1`?
Caspase-1 inhib: 0%[11.5 µM]; Casp7 inh: -3%[11.5 µM]

What do the screens show for `C=CCC1C=CC(OC(=O)OCC)C(COC(=O)OCC)O1` (stereo not drawn)?
Caspase-1 inhib: -1%[11.5 µM]; Casp7 inh: 0%[11.5 µM]

Results for N#Cc1c(N)nc2c(c1-c1ccco1)CCCCC2 ?
Caspase-1 inhib: -4%; Casp7 inh: -6%; USP2a inhib: -10%
